Assay results as given in the supplement of paper PMC11577813, “Eurasian spruce bark beetle detects lanierone using a highly expressed specialist odorant receptor, present in several functional sensillum types” (BMC Biology, 2024).
± gives the standard deviation of the averaged measurements.

System: lanierone-responsive B-neuron OSN class (ItypOR36)
Assay: net action potential response of lanierone B-neuron (blank-subtracted) (spikes/s (Hz)); higher = stronger excitation
Conditions: 10 µg on filter paper, neuron: B neuron (small spike amplitude)
Procedure: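 Single sensillum recordings from antennal olfactory sensilla of live adult Ips typographus. Each compound was 10 µg in paraffin oil, delivered as a 0.5 s puff. Net response = spikes in the first 0.5 s of response minus the 0.5 s pre-stimulus count, doubled to give Hz, with blank response subtracted. Values are for the small-spike lanierone-responsive B-neuron (putatively expressing ItypOR36), recorded in sensilla co-housing the A-neuron class; N = 1-4, averaged.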

[1] = co-localized A-neuron class: (4S)-cis-verbenol
[2] = co-localized A-neuron class: (5S,7S)-trans-conophthorin
[3] = co-localized A-neuron class: (+)-isopinocamphone
[4] = co-localized A-neuron class: (+)-trans-4-thujanol
[5] = co-localized A-neuron class: ipsdienol
[6] = co-localized A-neuron class: myrcene
[7] = co-localized A-neuron class: p-cymene

SMILES	net action potential response [1]	net action potential response [2]	net action potential response [3]	net action potential response [4]	net action potential response [5]	net action potential response [6]	net action potential response [7]
CC(=O)OCCc1ccccc1 [2-Phenethyl acetate]	5.33 ± 13	-0.667 ± 3.1	-1.33 ± 3.1	0.5 ± 4.1	-6.67 ± 7	-6	-5.33 ± 2.3
CCC/C=C/CO	0.667 ± 6.4	4.67 ± 3.1	-0.667 ± 6.1	4 ± 2.8	2 ± 5.3	2	2 ± 2.8
CC1=CC(C)(C)C=C(O)C1=O [Lanierone]	135 ± 24	141 ± 31	160 ± 24	155 ± 24	121 ± 13	144	151 ± 12
CC1=CCC2CC1C2(C)C (stereo not drawn) [(-)-α-Pinene]	-6 ± 4	-1.33 ± 2.3	2 ± 2	0 ± 5.7	-1.33 ± 4.2	2	-5.33 ± 4.6
C=CC(O)CCCCC (racemic) [(±)-1-Octen-3-ol]	-6.67 ± 5	-0.5 ± 2.5	-2 ± 4	0 ± 1.6	-3.33 ± 1.1	4	0.667 ± 3.1
CCC(C)CO (racemic) [(±)-2-Methyl-1-butanol]	0 ± 3.5	2 ± 3.3	-2 ± 2	3.5 ± 3	-1.33 ± 5	-4	-2 ± 4
